From PubChem BioAssay (Tox21) come the findings set out here.

Molecules are shown by their SMILES. Records with an inconclusive call do not appear. Calls of active or inactive are those of the source. Unless noted, the call rests on the fitted dose curve; in most records, active means well fitted curve in the direction sought with a large enough effect in the repeat runs; inconclusive means weak or mixed curves; inactive means no such curve, though single readings can be large; an effect the other way counts as inactive or inconclusive.

The nature of assay [1]: qHTS assay for small molecule agonists of the p53 signaling pathway (AID 651631; calls by dose curve; further: nearly all actives have a fitted effect of over 15% in size; further: potency means the concentration at half of the fitted maximal effect). In outline: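 Fluorescence intensity from cleaved LiveBLAzer B/G substrate (2 h, room temperature) served as the signal. Beforehand, HCT-116 reporter cells bearing p53 response elements were treated 16 h at 37 °C with DMSO-dissolved compounds.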
The nature of assay [2]: qHTS assay for small molecule agonists of the p53 signaling pathway - cell viability (AID 651633; calls by dose curve; further: nearly all actives have a fitted effect of over 30% in size; further: potency means the concentration at half of the fitted maximal effect). The essentials:
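Viability counter-read: CellTiter-Glo luminescence (30 min, room temperature) in the same p53RE-bla plates. These plates had been exposed to compounds for 16 h at 37 C.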
(In general: Quantitative high-throughput screening tests each substance at several concentrations.)

Assay [3] is described as follows: qHTS assay for small molecules that induce genotoxicity in human embryonic kidney cells expressing luciferase-tagged ATAD5 - cell viability (AID 651634; calls by dose curve; further: nearly all actives have a fitted effect of over 25% in size; further: potency means the concentration at half of the fitted maximal effect). In outline:
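HEK293T cells expressing luciferase-tagged ATAD5 were exposed to compound or DMSO for 15.5 hr at 37C, 5% CO2. Viability was then read as live-cell protease activity by CellTiter-Fluor fluorescence after 30 min at 37C.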

Assay [4] in a line: qHTS assay for small molecule disruptors of the mitochondrial membrane potential (AID 720635). Further: potency means the concentration at half of the fitted maximal effect. The essentials:
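Mitochondrial membrane potential tracked with Mito-MPS dye, red aggregates (ex 540/em 590 nm) against green monomers (ex 490/em 535 nm). Compound treatment 1 hr at 37C, dye 30 min in HepG2.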

Assay [5] in a line: qHTS assay to test for compound auto fluorescence at 590 nm (red) in HepG2 cells (AID 720674). In outline:
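Red autofluorescence (Ex/Em 540/590 nm, Rose Bengal sodium equivalents) was measured in HepG2 cells, 2,000 per well in MEM plus 10% FBS, plated overnight at 37 C. Readings were taken 1 hr after adding 23 nL compound or DMSO, at 37 C and 5% CO2.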

Assay [6] is described as follows: qHTS assay to test for compound auto fluorescence at 535 nm (green) in HepG2 cells (AID 720675).
Assay [7] can be described thus: qHTS assay to test for compound auto fluorescence at 460 nm (blue) in HEK293 cells (AID 720678). In outline:
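Blue read-out at excitation 405 nm and emission 460 nm follows overnight compound exposure of HEK293 cells at 37C in 5% CO2. Activity is given as auto fluorescence equivalency to triamterene.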

Assay [8] in a line: qHTS assay to test for compound auto fluorescence at 590 nm (red) in HEK293 cells (AID 720679). The essentials: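 Red channel, Ex/Em 540/590nm; signal expressed as equivalency to Rose Bengal sodium. HEK293, 2,000 cells/well, 10% dialyzed FBS; 23 nL compound pinned after 4-5 hr attachment; overnight 37C/5% CO2 before reading.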
Assay [9] can be described thus: qHTS assay to test for compound auto fluorescence at 535 nm (green) in HEK293 cells (AID 720680).
A short description of assay [10]: qHTS assay to test for compound auto fluorescence at 460 nm (blue) in HEK293 cell free culture (AID 720681). The essentials: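 Blue fluorescence (Ex 405/Em 460 nm, triamterene-equivalent) was read immediately after pin transfer of compound or DMSO into medium (DMEM, 10% FBS) without cells.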
Assay [11] can be described thus: qHTS assay to test for compound auto fluorescence at 535 nm (green) in HEK293 cell free culture (AID 720682). In outline:
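Intrinsic compound fluorescence is measured in culture medium containing 10% FBS, with excitation at 485 nm and detection at 535 nm, referenced to fluorescein.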

Assay [12] is described as follows: qHTS assay to test for compound auto fluorescence at 590 nm (red) in HEK293 cell free culture (AID 720683). The essentials:
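Red-channel autofluorescence of compounds in culture medium (DMEM, 10% FBS), no cells, measured at 540/590 nm. Rose Bengal sodium is the reference fluorophore for equivalence.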

Assay [13] can be described thus: qHTS assay to test for compound auto fluorescence at 460 nm (blue) in HepG2 cell free culture (AID 720685). In outline: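 Compound (23 nL) or DMSO pinned into cell-free MEM with 10% FBS; blue fluorescence read at 405/460 nm excitation/emission, expressed as auto-fluorescence equivalency to triamterene.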
A short description of assay [14]: qHTS assay to test for compound auto fluorescence at 535 nm (green) in HepG2 cell free culture (AID 720686).
Assay [15] can be described thus: qHTS assay to test for compound auto fluorescence at 460 nm (blue) in HepG2 cells (AID 720687). In outline:
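Blue-channel autofluorescence (Ex/Em 405/460 nm, triamterene-equivalent) was measured after 1 hr compound exposure at 37 C, 5% CO2. Cells were HepG2, plated overnight at 37 C in MEM plus 10% FBS.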

The target of assay [16] is Glucocorticoid receptor (Homo sapiens) (UniProt P04150). The experiment in a line: qHTS assay to identify small molecule antagonists of the glucocorticoid receptor (GR) signaling pathway (AID 720692; active means well fitted inhibition curve with a large enough effect in the signal ratio in the repeat runs, not every such curve was filed as active; the % refers to the signal ratio; further: potency means the concentration at half of the fitted maximal effect). The essentials:
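GR-bla HeLa cells (beta-lactamase reporter under glucocorticoid response element) were pre-plated 4 h at 37 C, treated with compounds plus 5 nM dexamethasone (final) for 18 h, then read by LiveBLAzer B/G FRET fluorescence after 2 h.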

Assay [17] in a line: qHTS assay for small molecules that induce genotoxicity in human embryonic kidney cells expressing luciferase-tagged ATAD5 (AID 651632). Further: nearly all actives have a fitted effect of over 15% in size. The essentials:
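HEK293T cells carrying a luciferase reporter tagged to ATAD5 were exposed to compound or DMSO vehicle for 16 hr at 37C, 5% CO2. Amplite was added, and after 30 min at room temperature luciferase activity was read as a marker of ATAD5 induction.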

Assay [18] in a line: qHTS assay for small molecule disruptors of the mitochondrial membrane potential - cell viability (AID 720634; calls by dose curve; further: nearly all actives have a fitted effect of over 20% in size; further: potency means the concentration at half of the fitted maximal effect). The essentials:
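HepG2 cells seeded overnight at 37 C, then exposed to compound or DMSO for 1 hr at 37 C, 5% CO2. m-MPI dye added, then CellTiter-Glo for 30 min at room temperature; viability read as ATP luminescence.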

Assay [19] can be described thus: qHTS assay to test for compound auto fluorescence at 590 nm (red) in HepG2 cell free culture (AID 720684). The essentials:
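Plate contents were MEM with 10% FBS plus test compound or DMSO, no cells. Fluorescence was recorded with 540 nm excitation and 590 nm emission.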

In assay [20] the target is Glucocorticoid receptor (Homo sapiens) (UniProt P04150). The assay is described as follows: qHTS assay to identify small molecule agonists of the glucocorticoid receptor (GR) signaling pathway (AID 720691; active means well fitted activation curve with a large enough effect in the signal ratio in the repeat runs, not every such curve was filed as active; the % refers to the signal ratio). To be noted: GR-bla HeLa, beta-lactamase reporter ratio, 18 h; activation: at 62.4 µM (top of the series). In outline: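 GR-bla HeLa cells (beta-lactamase reporter under glucocorticoid response element) were plated 4 h at 37 C/5% CO2, given compounds in DMSO, and incubated 18 h at 37 C. LiveBLAzer B/G FRET substrate was added for 2 h at room temperature, then fluorescence intensity read.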
Sequence of Glucocorticoid receptor (Homo sapiens) (P04150 whole entry, looked up): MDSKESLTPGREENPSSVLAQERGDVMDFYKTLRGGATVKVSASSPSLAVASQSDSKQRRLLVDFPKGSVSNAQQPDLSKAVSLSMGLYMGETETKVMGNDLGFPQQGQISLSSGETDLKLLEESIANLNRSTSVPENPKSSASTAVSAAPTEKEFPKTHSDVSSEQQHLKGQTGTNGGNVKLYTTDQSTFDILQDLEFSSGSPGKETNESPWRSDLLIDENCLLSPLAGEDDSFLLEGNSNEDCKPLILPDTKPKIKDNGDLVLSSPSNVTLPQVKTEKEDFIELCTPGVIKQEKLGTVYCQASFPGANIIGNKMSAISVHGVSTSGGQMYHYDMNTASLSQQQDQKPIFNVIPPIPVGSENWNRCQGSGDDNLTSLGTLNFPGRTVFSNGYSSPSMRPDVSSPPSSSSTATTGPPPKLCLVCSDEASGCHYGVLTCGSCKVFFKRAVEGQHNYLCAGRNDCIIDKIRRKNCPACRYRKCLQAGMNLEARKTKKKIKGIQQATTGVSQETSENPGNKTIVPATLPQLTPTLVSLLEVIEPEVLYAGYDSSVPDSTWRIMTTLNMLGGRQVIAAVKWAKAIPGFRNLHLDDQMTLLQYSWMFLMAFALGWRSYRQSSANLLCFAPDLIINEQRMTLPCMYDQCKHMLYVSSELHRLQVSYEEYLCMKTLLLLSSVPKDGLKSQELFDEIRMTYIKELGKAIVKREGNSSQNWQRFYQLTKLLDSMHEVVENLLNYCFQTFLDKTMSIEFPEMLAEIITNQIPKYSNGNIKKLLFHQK

For the compound `CN`, the Potency entry in assay [1], in assay [2], in assay [3], in assay [4], in assay [6] and in assay [7] was “inactive” throughout. In addition, the Potency entry in [10], in [13], in assay [14], in assay [15] and in assay [16] was “inactive” each time. For the same compound, the call in assay [5], in assay [8], in assay [9], in assay [11] and in assay [12] was inactive.

With `COP(=S)(OC)Oc1nc(Cl)c(Cl)cc1Cl`, the Potency result in assay [17], in assay [2], in [3], in assay [18], in [6] and in assay [7] was “inactive” throughout. Also, the Potency entry in [10], in [13], in assay [14], in assay [15], in [20] and in assay [16] was “inactive” throughout. Also, the Potency in assay [4] is 48500 nM (active). The call in assay [5], in assay [8], in assay [9], in assay [11], in assay [12] and in [19] was inactive.

With `BrCC(Br)(Br)Br`, the Potency in [1] is 7110 nM (active). The Potency entry in assay [2], in assay [18], in assay [6], in assay [7], in assay [10] and in [13] was “inactive” throughout. For the same compound, the Potency entry in assay [14] and in assay [15] was “inactive” in each case. The compound was called inactive in [8], in [9], in [11], in assay [12] and in [19].

Turning to `N#CC(C#N)=NNc1cccc(Cl)c1`, the Potency entry in [17], in [18], in assay [6], in [7], in [10] and in assay [13] was “inactive” each time. The Potency result in [14] and in assay [15] was “inactive” each time. Moreover, the Potency in assay [2] was 864 nM (active); in assay [3], 7700 nM (active); in assay [4], 109 nM (active). In addition, the result in assay [5], in [8], in assay [9], in [12] and in [19] was inactive.

For the compound `CC1CN1` (centres undefined), the Potency result in assay [1], in [2], in assay [18], in assay [4], in [6] and in assay [7] was “inactive” in each case. The Potency entry in assay [10], in [13], in [14] and in assay [15] was “inactive” throughout. Besides, the compound was called inactive in assay [5], in assay [8], in assay [9], in assay [11], in assay [12] and in assay [19].

On to `C=C(C)C(=O)[O][Sn]([CH2]CCC)([CH2]CCC)[CH2]CCC`, for which the Potency result in assay [17], in assay [6], in [7], in assay [10], in [13] and in assay [14] was “inactive” each time. In addition, in [15], the Potency entry was “inactive”. For the same compound, the Potency is 611 nM (active) in assay [2], 611 nM (active) in [3], 3860 nM (active) in assay [18] and 61.1 nM (active) in [4]. Also, the outcome in [5], in assay [8], in [9], in [11], in assay [12] and in assay [19] was inactive.

`CCOP(=O)(OCC)Oc1nc(Cl)c(Cl)cc1Cl`: the Potency entry in [17], in assay [2], in assay [3], in [18], in assay [6] and in assay [7] was “inactive” in each case. The Potency result in [10], in [13], in assay [14], in assay [15] and in assay [20] was “inactive” in each case. For the same compound, the Potency in [4] was 60800 nM (active); in assay [16], 27400 nM (active). The call in assay [5], in assay [9], in assay [11], in [12] and in [19] was inactive.

With `Brc1cccc(-c2ccccc2)c1`, the Potency entry in [17], in assay [2], in assay [3], in [18], in assay [6] and in assay [7] was “inactive” in each case. Besides, the Potency result in [10], in assay [13], in [14], in assay [15] and in assay [16] was “inactive” in each case. Further, the Potency in assay [4] was 436 nM (active). The result in assay [5], in assay [8], in [9], in assay [11], in assay [12] and in assay [19] was inactive.
